Hit rate of the full screen: of about 370,000 compounds, about 4,700 (1.3%) were called active. This is one part of a sample in which actives are shown more often than they occur. A number with no mark means an inactive call.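 The calls were made as follows: active = inhibition above the plate cutoff, the mean of all test compounds on that plate plus 3 SD (cut at about 35% in these data); inactive = the rest.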
Test: small molecules binding CAG repeat RNA – biochemical, fluorescence, primary screen (AID 651821);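 also: 0% = DMSO alone and 100% = 100 µM mitoxantrone as full dye displacement; higher means more dye released from RNA so lower well fluorescence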
Settings: r(CAG) RNA repeat, TO-PRO-1 dye displacement fluorescence; at 3 µM; hits give high values
`COC(=O)Cc1csc(/N=C/c2c(O)n(-c3cccc(C(F)(F)F)c3)c(=O)c3ccccc23)n1` showed an inhibition of -0.9%. For `Cc1cc(C)c(C#N)c(SCc2[nH]nc3c2C(c2ccccc2)C(C#N)=C(N)O3)n1` (stereo unspecified), the inhibition was 38.2% (active). For `O=C(NN=Cc1ccco1)C(=O)Nc1ccc(Cl)c([N+](=O)[O-])c1`, the inhibition was 6.16%. Work on `CCCOc1ccc(Oc2c(Cl)cnn(Cc3cccc4ccccc34)c2=O)cc1` yielded an inhibition of 6.74%. `Cc1cc(NS(=O)(=O)c2ccccc2)no1` showed an inhibition of -0.66%. For `O=S(=O)(c1ccccc1)N1CCC(c2nc3ccccc3o2)CC1`, the inhibition was 0.56%. Molecule `CC(=O)c1c(C)[nH]c(C(=O)OCC(=O)Nc2sc3c(c2C#N)CCCC3)c1C` has an inhibition of 19.6%. With `CC(C)c1ccc(N2CC(C(=O)Nc3nccs3)CC2=O)cc1` (stereo unspecified) the inhibition was 0.86%. Work on `O=C(CC(O)(C(F)(F)F)C(F)(F)F)Nc1ccc(Cl)c(Cl)c1` yielded an inhibition of 4.89%. Work on `O=C(Nc1c(Cl)c(C2CC2)nn1-c1ccccc1)C(Cl)(Cl)Cl` yielded an inhibition of 2.42%. Work on `O=C(c1ccccc1)c1ccc(-c2ccccc2C(=O)NC2CCCCN(Cc3ccc(Cl)cc3)C2=O)cc1` (stereo unspecified) yielded an inhibition of 12.5%. In the case of `COc1ccc(C(=O)/C=C/c2ccc(-c3ccccc3)cc2)cc1CSCC(=O)O`, the inhibition is reported as 63.2% (active). For `CCCCNC(=O)C[C@@H]1C[C@@]2(C(=O)OCC)CCC=C2N(Cc2cccc3ccccc23)C1=O`, the inhibition was 1.85%. For `COCC(=O)Nc1cc(C(=O)OC)cc(C(=O)OC)c1`, the inhibition was -0.01%. Work on `COC(=O)Cc1nnn2c1[C@H](C)[C@H](c1ccccc1Br)OCC2` yielded an inhibition of 2.7%. For `O=C(O)/C(=C/c1cccnc1)NC(=O)c1ccccc1`, the inhibition was 1.01%. With `Cc1sc2nc(SCC(=O)c3ccc(O)c(O)c3)n(Cc3ccco3)c(=O)c2c1C` the inhibition was 60.5% (active). Molecule `COC(=O)c1ccc(C(NC(=O)OCc2ccccc2)/C(F)=C/[C@@H](C)C(=O)O)cc1` (stereo partly specified) has an inhibition of 7.38%. For `O=C(Nn1c(SCc2ccc([N+](=O)[O-])cc2)nc2ccccc2c1=O)c1ccc(F)cc1`, the inhibition was 25.7%. For `Cc1cc(/C=C2/C(=N)N3C(=NC2=O)SN=C3S(C)(=O)=O)c(C)n1-c1ccccc1`, the inhibition was 58.3% (active). Work on `Brc1ccc2nc(-c3ccccc3)c(Cc3ccccc3)n2c1` yielded an inhibition of 13.1%.
